{"source": "PubChem BioAssay AID1851", "about": "(National Center for Advancing Translational Sciences (NCATS), 2009)", "note": "“And” between values parts separate entries of the source, which are not always exact repeats. Equal entries are not always repeated. In all, about 16,000 compounds went through this assay and about 2,600 (16%) were called active. About 20% were inconclusive and are not listed. Calls come from the whole dose curve; as a rule, active = well fitted curve in the direction sought with a large enough effect; inconclusive = small, poorly fitted or top-dose-only effect, or effect the other way; inactive = no such curve, though single readings can be large or run the other way. A selection follows. The source holds several records for some structures; these can differ, active in one and inactive in another. % is set by controls: 0 for no effect and ±100 for the full control effect.", "data": [{"biological_target": "Cytochrome P450 2D6 (Homo sapiens) (UniProt P10635)", "sequence (P10635 whole entry, looked up)": "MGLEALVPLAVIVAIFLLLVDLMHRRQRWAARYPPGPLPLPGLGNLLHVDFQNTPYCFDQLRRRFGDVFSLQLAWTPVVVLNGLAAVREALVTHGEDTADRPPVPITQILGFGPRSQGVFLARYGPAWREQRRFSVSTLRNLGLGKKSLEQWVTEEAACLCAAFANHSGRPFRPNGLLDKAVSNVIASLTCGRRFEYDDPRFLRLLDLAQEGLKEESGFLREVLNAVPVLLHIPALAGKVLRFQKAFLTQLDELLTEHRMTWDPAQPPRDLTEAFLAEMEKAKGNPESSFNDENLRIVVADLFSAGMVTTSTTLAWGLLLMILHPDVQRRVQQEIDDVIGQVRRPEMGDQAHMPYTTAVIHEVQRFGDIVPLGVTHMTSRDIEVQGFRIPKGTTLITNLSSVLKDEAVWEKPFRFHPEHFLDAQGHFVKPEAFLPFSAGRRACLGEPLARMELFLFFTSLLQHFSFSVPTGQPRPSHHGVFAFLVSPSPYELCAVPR", "assay": "Cytochrome panel assay with activity outcomes", "conditions": "recombinant CYP, pro-luciferin dealkylation, luminescence, p450-cyp2d6; series mostly up to 57.1 µM; activity, negative = inhibition: at the top concentration", "values": [{"smiles": "CCOC(=O)c1c(-c2ccccc2)nc2ccccn12", "activity, negative = inhibition": "-9.25% (inactive)"}, {"smiles": "COc1ccc(NC(=O)N2CCCC3(CCN(C(=O)c4cccn4C)CC3)C2)cc1", "activity, negative = inhibition": "3.7% (inactive)"}, {"smiles": "CCOc1ccc(OCCOCCN2CCc3ccccc3C2)cc1", "AC50": "1.12 µM (active)"}, {"smiles": "COc1ncc2nc(-c3cc(F)cc(F)c3)c(=O)n(C[C@H]3CCCO3)c2n1", "activity, negative = inhibition": "-6.6% (inactive)"}, {"smiles": "COc1ccccc1N1CCN(CCN2C(=O)c3ccccc3C(C)(C)C2=O)CC1", "activity, negative = inhibition": "-4.41% (inactive)"}, {"smiles": "O=C(N/N=C/c1c[nH]c2ccccc12)c1cc(-c2ccc(-c3ccccc3)cc2)n[nH]1", "activity, negative = inhibition": "-8.44% (inactive)"}, {"smiles": "C[C@]12CC3CC(N)(C1)C[C@@](C)(C3)C2", "AC50": "inactive and 316 nM (active)"}, {"smiles": "CCOC(=O)C1=C(C)NC(C)=C(C(=O)OCC)C1c1sccc1C", "activity, negative = inhibition": "-25.9% (inactive)"}, {"smiles": "COCC(=O)N1CCC2(CC1)CN(C(c1ccccc1)c1ccccc1)C2", "AC50": "2.51 µM (active)"}, {"smiles": "COc1ccc(-c2cc3ccccc3n2CC(O)CNCCO)cc1", "note": "(stereo not drawn)", "AC50": "0.562 µM (active)"}, {"smiles": "C=CCc1ccccc1OC[C@H](O)CNC(C)C", "AC50": "6.31 µM (active)"}, {"smiles": "Cc1cnc(CNc2cc(-c3ccc(C(=O)N(C)C)cc3)ncn2)cn1", "activity, negative = inhibition": "8.03% (inactive)"}, {"smiles": "N#Cc1cccc(-c2cc(NCc3cccnc3)ncn2)c1", "activity, negative = inhibition": "-18.8% (inactive)"}, {"smiles": "Cc1cc(C)c2c(SCc3ccc(Cl)cc3Cl)nc(N)nc2n1", "activity, negative = inhibition": "-17.3% [at 11.4 µM] (inactive)"}, {"smiles": "O=C(NCc1ccco1)c1nc2c(nnn2Cc2cccc(Cl)c2)c(=O)[nH]1", "activity, negative = inhibition": "1.2% (inactive)"}, {"smiles": "C[N+](C)(C)CCO", "activity, negative = inhibition": "1.57% (inactive)"}, {"smiles": "COc1ccc(-n2c(=O)c(C)nc3cnc(N4CCOCC4)nc32)cc1", "activity, negative = inhibition": "-1.02% (inactive)"}, {"smiles": "O=C(CSc1nnc(CNc2ccccc2)o1)N1CCCc2ccccc21", "AC50": "inactive"}, {"smiles": "Cc1ccc(-n2c(=O)[nH]cc(C(=O)N3CCc4ccccc43)c2=O)cc1", "activity, negative = inhibition": "3.82% (inactive)"}, {"smiles": "CC1CCCC(C)N1CCNC(=O)Cn1nc(-c2ccccc2)ccc1=O", "note": "(stereo not drawn)", "AC50": "22.4 µM (active)"}, {"smiles": "Cc1cc(NC(=O)CCCC(=O)OCC(F)(F)C(F)F)cc(C)c1C(=O)O", "activity, negative = inhibition": "12.6% (inactive)"}, {"smiles": "CCCn1nnnc1-c1cc(Cl)cc(Cl)c1", "activity, negative = inhibition": "-16.5% (inactive)"}, {"smiles": "COc1cccc(-c2ccc3ncnc(NC4CCNCC4)c3c2)c1", "activity, negative = inhibition": "-20.1% (inactive)"}, {"smiles": "Cc1ccc(-c2nc(-c3nccc4ccccc34)oc2-c2ccccc2)cc1", "activity, negative = inhibition": "-9.6% [at 11.4 µM] (inactive)"}, {"smiles": "COc1ccc2c(c1)c(CC(=O)N1CCOCC1)c(C)n2C(=O)c1ccc(Cl)cc1", "activity, negative = inhibition": "0.728% (inactive)"}, {"smiles": "O=c1c(-c2cccs2)nc2cncnc2n1C1CC1", "activity, negative = inhibition": "-6.01% (inactive)"}, {"smiles": "Cc1sc(N/N=C/C=C/c2ccccc2)nc1-c1ccccc1", "activity, negative = inhibition": "-10.8% (inactive)"}, {"smiles": "c1csc(CNCCCN2CCOCC2)c1", "activity, negative = inhibition": "-19.4% (inactive)"}]}]}
